Screens: PubChem BioAssay, several laboratories
WNV NS2B-NS3 inh: inhibitors of WNV NS2B-NS3 protease, primary screen, biochemical, fluorogenic substrate. AID 577, 2007. fluorogenic substrate Ex360/Em465; stronger effect = lower value. hit rate 0.18% among 65,000. Genome polyprotein (West Nile virus), P06935. z-score (test concentration not listed); in the data active means z-score below about -3
A340 absorber: compound light absorbance at 340 nm, profiling panel, artefact control, biochemical, MLSMR library, data from PS, PMK, MK assays | compound absorbance at 340 nm, fold over control | fold change at 10 µM | 65,000 tested, under 10 active | AID 708, 2007;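 active means at 10 µM dose, initial 340 nm absorbance at least 2 fold that of control wells; inactive means change under 2 fold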;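 further: initial absorbance extrapolated from kinetic A340 decline of NADH oxidation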
M1 antag: antagonists of rat M1 muscarinic receptor | Muscarinic acetylcholine receptor M1 (Rattus norvegicus), P08482 | CHO-M1 cells, Fluo-4 calcium, ACh EC80 antagonist mode; stronger effect = lower value | B-score at 10 µM | hit rate 3.4% among 64,000;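 active means calcium fluorescence response, raw or row-and-column corrected B-score, differing from the plate sample mean either way at a set confidence level, mostly lower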
BAP1 inh: inhibitors of BAP1 deubiquitinase, primary screen, biochemical, Ub-AMC fluorescence, kinetic; recombinant BAP1, Ub-AMC hydrolysis fluorescence kinetic; stronger effect = lower value; calls only at 20 µM; hit rate 0.48% among 72,000; AID 436, 2006;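 active means activity remaining at or below 50% of control, provided the compound also passes the data quality filters; inactive means the rest, including low values that fail the filters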;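 further: 100% = DMSO wells rate and 0% = substrate alone blank rate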
Target sequence (Q92560 whole entry, looked up): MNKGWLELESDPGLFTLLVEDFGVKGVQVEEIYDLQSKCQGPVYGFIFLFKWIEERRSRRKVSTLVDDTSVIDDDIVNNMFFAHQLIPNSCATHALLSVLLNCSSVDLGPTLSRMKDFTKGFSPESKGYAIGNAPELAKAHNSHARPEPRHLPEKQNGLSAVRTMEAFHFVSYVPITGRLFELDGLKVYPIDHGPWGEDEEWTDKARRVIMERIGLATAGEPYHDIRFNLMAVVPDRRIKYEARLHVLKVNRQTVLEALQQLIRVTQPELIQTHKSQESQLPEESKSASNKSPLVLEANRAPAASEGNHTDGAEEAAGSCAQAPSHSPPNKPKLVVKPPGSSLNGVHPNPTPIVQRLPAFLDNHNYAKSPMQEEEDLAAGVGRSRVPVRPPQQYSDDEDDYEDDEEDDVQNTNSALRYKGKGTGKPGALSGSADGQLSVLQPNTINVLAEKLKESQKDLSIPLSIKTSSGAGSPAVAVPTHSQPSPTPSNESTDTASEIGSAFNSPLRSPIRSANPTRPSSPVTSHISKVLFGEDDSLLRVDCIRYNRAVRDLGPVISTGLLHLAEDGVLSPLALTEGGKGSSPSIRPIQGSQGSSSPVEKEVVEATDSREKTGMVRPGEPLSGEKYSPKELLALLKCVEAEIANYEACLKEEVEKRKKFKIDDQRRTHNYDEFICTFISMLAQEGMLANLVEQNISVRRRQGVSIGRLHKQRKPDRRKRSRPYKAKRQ
M1 ag: M1 muscarinic receptor agonists, primary screen, CHO-M1 cells, Fluo-4 calcium, agonist mode. hit rate 3% among 64,000. Fluo-4 calcium fluorescence; stronger effect = higher value. Muscarinic acetylcholine receptor M1. B-score at 10 µM;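 active means fluorescence rise, raw or as B-score row- and column-corrected plate score, outside the 99.7% band of its plate's samples, either direction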
Autofluor 339: intrinsic fluorescence of library compounds, ex339/em460 – biochemical, MLSMR library, data from DPM-DC assay, artefact control, profiling panel; compound autofluorescence, ex339/em460 nm, NADH buffer; stronger effect = higher value; 1 = no-compound wells, NADH background; fluorescence fold increase at 10 µM; hit rate 5.5% among 65,000;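 active means at 10 µM, mean starting fluorescence two-fold or more over control wells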;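 further: signal is the first read of a kinetic run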
M1 antag confirm: rat M1 muscarinic receptor antagonists, confirmation, CHO cells, Fluo-4 calcium, duplicate; shares compounds with M1 antag; ACh EC80 antagonism; stronger effect = lower value; calcium response (max-min fluorescence) at 10 µM; hit rate 43% among 1,700;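 active means calcium response below the same-plate mean of wells given acetylcholine alone at its 80%-effect dose, minus 3 SD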;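 further: raw fluorescence intensity difference in arbitrary instrument units and not normalized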
mGluR4 antag: human mGluR4 response to M1 antagonist hits, M1 allosteric modulator project, cell-based, antagonist mode, secondary assay 1 | CHO-mGluR4 calcium flux, Fluo-4 fluorescence, glutamate EC80; stronger effect = lower value | hit rate 0.9% among 1,700 | shares compounds with M1 antag | fluorescence response (max-min) at 10 µM;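 active means fluorescence response below the plate's average for near-maximal glutamate wells, less 3 SD of those wells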;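 further: raw unnormalized fluorescence span taken in the window right after glutamate addition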
An asterisk follows results filed as active; i = inactive; · = no result given. Only some compounds are listed: those with a hit (about 9.7% of all), similar ones and a draw of the others.

SMILES | WNV NS2B-NS3 inh | A340 absorber | M1 antag | BAP1 inh | M1 ag | Autofluor 339 | M1 antag confirm | mGluR4 antag
Cc1ccc(-n2ncc(C#N)c2/N=C/N2CCCCCC2)cc1 | -0.42 | 1.03 | -1.99* | i | 0.503 | 1.08 | 560* | 196
CCOC(=O)N1CCN(C(=O)C2CCCN(Cc3nc(-c4ccc(Cl)cc4)oc3C)C2)CC1 (stereo not given) | 0.2 | 1.04 | -3.78* | i | 0.482 | 1.07 | 343* | 233
COC(=O)c1ccc(CSc2nnc3c(Cl)cc(Cl)cn23)o1 | -0.29 | 1.01 | -0.803 | i | -0.351 | 1.06 | · | ·
O=C(CCn1nc(-c2ccc(Cl)cc2)ccc1=O)N1CCN(c2ccccn2)CC1 | -0.86 | 1.01 | -3* | i | 1.26 | 1.05 | 584 | 247
Cn1c(=O)[nH]c(=O)c2c1nc(SCC(=O)c1ccc(Cl)cc1)n2CCc1ccccc1 | · | · | · | i | · | · | · | ·
CC(C)Cn1c(SCC(=O)N2CCN(S(=O)(=O)c3ccccc3)CC2)nc2ccccc21 | -0.21 | 1 | -2.59* | i | 2.43 | 1.05 | 348* | 198
O=C(CCC(=O)OCCCC(F)(F)C(F)(F)F)Nc1ccccc1 | -0.56 | 1.02 | 0.241 | i | 0.7 | 1.06 | · | ·
CCN(C#N)c1nc(NC(C)C)nc(NC(C)C)n1 | 0.64 | 0.98 | -3.47* | i | 0.427 | 1.01 | 607 | 246
Cc1cc(-c2ccccc2)n(-c2cc(N3CCCCC3)ncn2)n1 | · | · | · | i | · | · | · | ·
Cc1ccc(-c2nnc3sc(C4COc5ccccc5O4)nn23)cc1 (stereo not given) | -0.00137 | 1.02 | -3.37* | i | 0.307 | 1.11 | 476 | 223
CC1=C(C(=O)OCc2ccccc2)C(c2ccccc2[N+](=O)[O-])CC(=O)N1 (stereo not given) | · | · | · | i | · | · | · | ·
CCCN1C2CCCC1CC(NC(=O)c1ccccc1F)C2 (stereo not given) | -0.56 | 1 | -3.71* | i | -1.17 | 1.02 | 567 | 236
CCCCCn1c(SCC(=O)OCC)nc2cc(C(=O)NCc3ccco3)ccc2c1=O | -0.58 | 1.03 | 0.0469 | i | 0.0894 | 1.14 | · | ·
COc1cc2ccccc2cc1C(=O)Nc1nc(-c2ccc(I)cc2)cs1 | · | · | · | i | · | · | · | ·
Cc1c(CN2CCN(c3cccc(C(F)(F)F)c3)CC2)c(=O)n(-c2ccccc2)n1C | -0.2 | 1.03 | -4.41* | i | -2.09 | 1.06 | 458* | 228
Cc1noc(NS(=O)(=O)c2ccc(NC(=O)c3cnc4scc(C)n4c3=O)cc2)c1C | 1.13 | 1.18 | 0.391 | i | 0.377 | 1.06 | · | ·
N#Cc1sc2nc3c(c(-c4ccco4)c2c1N)CCCC3 | -0.59 | 1.03 | 0.202 | i | -0.785 | 1.3 | · | ·
Cc1ccc(S(=O)(=O)CCc2ccccn2)cc1 | -0.09 | 1.01 | 0.486 | i | 0.741 | 0.95 | · | ·
CCOC(=O)c1ccc(Nc2nnc3nc(C)cc(C)n23)cc1 | -1.2 | 1.04 | -1.24* | i | -0.706 | 1.1 | 466 | 214
O=C(Oc1ccc(O)c2c1C(=O)c1ccccc1C2=O)c1ccccc1 | · | · | · | i | · | · | · | ·
Cn1ccnc1SCC(=O)c1cc2ccccc2o1 | 0.14 | 1.11 | -3.25* | · | 0.354 | 1.05 | 648 | 250
CCc1ccc(S(=O)(=O)N(C(=O)c2cccc([N+](=O)[O-])c2)c2ccc3oc(C)c(C(C)=O)c3c2)cc1 | · | · | · | i | · | · | · | ·
O=C(CSc1nc(-c2cccs2)cc(C(F)(F)F)n1)NCc1ccco1 | 0.52 | 1.14 | 0.208 | i | 0.388 | 1.1 | · | ·
CCCCC(c1nnnn1Cc1ccco1)N1CCN(c2nc3ccccc3s2)CC1 (stereo not given) | -1.6 | 0.99 | -3.31* | · | -0.613 | 1.13 | 587 | 227
O=C(N/C(=N\O)c1ccccc1)Nc1ccc(Cl)cc1 | -0.31 | 1.03 | -3.46* | i | -0.36 | 1.06 | 487 | 210
SMILES | WNV NS2B-NS3 inh | A340 absorber | M1 antag | BAP1 inh | M1 ag | Autofluor 339 | M1 antag confirm | mGluR4 antag
CN1CCN(c2ccc(Cl)cc2NS(=O)(=O)c2ccccc2Cl)CC1 | 0.33 | 1 | -3.65* | i | -1.15 | 0.95 | 345* | 261
Cc1oc(-c2ccc(Cl)cc2)nc1CN1CCCC(C(=O)NCCCN2CCCC2=O)C1 (stereo not given) | -1.55 | 1.06 | -3.97* | i | -0.828 | 1.1 | 510 | 247
CCc1nnc(NC(=O)CCC(=O)N2CCN(C3CCCCC3)CC2)s1 | -0.89 | 1.05 | · | i | · | 1.08 | · | ·
CC(O)(C#CCN1CCCC1)c1ccccc1 (stereo not given) | 0.32 | 0.99 | -2.27* | i | -0.934 | 1.1 | 493 | 212
COc1nc(Nc2ccc(OC)c(Cl)c2)nc(OC)n1 | -0.29 | 1.05 | -1.23* | i | -0.108 | 1.13 | 603 | 255
Cc1ccccc1-c1c(C)oc2c(C)c(O)ccc2c1=O | · | · | · | i | · | · | · | ·
CC(=O)Nc1ccc(N2C(=O)CSC2c2ccc(Br)cc2)cc1 (stereo not given) | · | · | · | i | · | · | · | ·
CCCC1CCC(c2ccc(C#N)cc2)CC1 (stereo not given) | · | · | · | i | · | · | · | ·
c1ccc(Cn2nnnc2C(c2ccccc2)N2CCN(c3nc4ccccc4s3)CC2)cc1 (stereo not given) | -0.37 | 0.97 | -2.15* | i | -1.42 | 1.11 | 623 | 241
N=c1sccn1CC(=O)NCCc1ccc(Cl)cc1 | -0.61 | 0.99 | -4.72* | i | -0.491 | 1.03 | 408* | 246
CCN1CCN(c2ncc(C(=O)Nc3cc(Cl)ccc3OC)c3ccccc23)CC1 | 0.79 | 1.08 | -21.4* | i | -0.075 | 1.19 | 20.8* | 247
C=CSc1cccc2ncccc12 | · | · | · | i | · | · | · | ·
COc1ccc(-n2c(N)c(-c3nc4ccccc4n3C)sc2=S)cc1 | -0.44 | 1.04 | 0.111 | i | 0.174 | 1.22 | · | ·
Cc1ccc(SCCCCN2C(=O)NC(C)(C)C2=O)cc1 | -0.09 | 1.05 | -2.06* | i | 0.757 | 1.14 | 480 | 194
